Measured values: PubChem BioAssay (EPA / NIEHS)
Activity calls are given as the source filed them. The calls were made as follows: active = hit-call score of the fitted dose curve at least 0.9, where 1 is the maximum; inactive = score below 0.9.

How the values were obtained:
Conditions in all cases: mRNA level, 48 h; actives raise or lower the signal
[1] = read-out: Tumor necrosis factor receptor superfamily member 6 (Homo sapiens) (UniProt P25445); experiment: LTEA_HepaRG_FAS: Life Technologies and Expression Analysis (LTEA) Assay for Fas cell surface death receptor (FAS) using HepaRG (AID 2283447)
Summary of the method: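 Differentiated HepaRG cells in serum-free induction medium were exposed 48 h to 8 half-log concentrations up to 100 uM in 0.5% DMSO, in duplicate. FAS mRNA was measured by qRT-PCR normalised to ACTB, GAPDH and POLR2A; bidirectional fit versus DMSO.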

[2] = read-out: Fatty acid synthase (Homo sapiens) (UniProt P49327); experiment: LTEA_HepaRG_FASN: Life Technologies and Expression Analysis (LTEA) Assay for Fatty Acid Synthase (FASN) using HepaRG (AID 2283448);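 as to AC50: differentiated human HepaRG liver cells in serum-free induction medium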
Summary of the method: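 Cells were plated, cultured 48 h, switched to serum-free induction medium, then dosed in duplicate (max 100 uM, half-log dilutions, 0.5% DMSO) for 48 h. RNA was then isolated and FASN quantified by qRT-PCR.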

[3] = read-out: Cyclin Dependent Kinase Inhibitor 1A (CDKN1A), CDKN1A (gene 1026); experiment: LTEA_HepaRG_CDKN1A: Life Technologies and Expression Analysis (LTEA) Assay for Cyclin Dependent Kinase Inhibitor 1A (CDKN1A) using HepaRG (AID 2283450)
Summary of the method: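 Differentiated HepaRG cells in serum-free induction medium, exposed 48 h in duplicate to eight half-log concentrations up to 100 uM in 0.5% DMSO. mRNA measured by TaqMan qRT-PCR, normalized to ACTB, GAPDH, POLR2A; bidirectional fit versus DMSO.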

[4] = read-out: Cyclin D1 (CCND1), CCND1 (gene 595); experiment: LTEA_HepaRG_CCND1: Life Technologies and Expression Analysis (LTEA) Assay for Cyclin D1 (CCND1) using HepaRG (AID 2283451);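 as to AC50: differentiated human HepaRG liver cells in serum-free induction medium; TaqMan qRT-PCR transcript level normalised to ACTB GAPDH and POLR2A housekeeping genes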
Summary of the method: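 Differentiated HepaRG cells exposed 48 h in serum-free induction medium to eight half-log concentrations from 100 uM top, 0.5% DMSO, duplicates. CCND1 mRNA measured by Fluidigm TaqMan qRT-PCR, normalised to ACTB, GAPDH, POLR2A; bidirectional fit.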

[5] = read-out: Cyclin D2 (CCND2), CCND2 (gene 894); experiment: LTEA_HepaRG_CCND2: Life Technologies and Expression Analysis (LTEA) Assay for Cyclin D2 (CCND2) using HepaRG (AID 2283449);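 also: CCND2 transcript measured by TaqMan qRT-PCR and normalised to three housekeeping genes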
Summary of the method: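 HepaRG, 48 h dosing, 8-pt half-log curve from 100 uM, 0.5% DMSO; duplicate wells. Readout: CCND2 transcript by microfluidic qRT-PCR, housekeeping-normalised; bidirectional fit vs DMSO baseline.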

Fatty acid synthase (Homo sapiens), sequence (P49327 whole entry, looked up): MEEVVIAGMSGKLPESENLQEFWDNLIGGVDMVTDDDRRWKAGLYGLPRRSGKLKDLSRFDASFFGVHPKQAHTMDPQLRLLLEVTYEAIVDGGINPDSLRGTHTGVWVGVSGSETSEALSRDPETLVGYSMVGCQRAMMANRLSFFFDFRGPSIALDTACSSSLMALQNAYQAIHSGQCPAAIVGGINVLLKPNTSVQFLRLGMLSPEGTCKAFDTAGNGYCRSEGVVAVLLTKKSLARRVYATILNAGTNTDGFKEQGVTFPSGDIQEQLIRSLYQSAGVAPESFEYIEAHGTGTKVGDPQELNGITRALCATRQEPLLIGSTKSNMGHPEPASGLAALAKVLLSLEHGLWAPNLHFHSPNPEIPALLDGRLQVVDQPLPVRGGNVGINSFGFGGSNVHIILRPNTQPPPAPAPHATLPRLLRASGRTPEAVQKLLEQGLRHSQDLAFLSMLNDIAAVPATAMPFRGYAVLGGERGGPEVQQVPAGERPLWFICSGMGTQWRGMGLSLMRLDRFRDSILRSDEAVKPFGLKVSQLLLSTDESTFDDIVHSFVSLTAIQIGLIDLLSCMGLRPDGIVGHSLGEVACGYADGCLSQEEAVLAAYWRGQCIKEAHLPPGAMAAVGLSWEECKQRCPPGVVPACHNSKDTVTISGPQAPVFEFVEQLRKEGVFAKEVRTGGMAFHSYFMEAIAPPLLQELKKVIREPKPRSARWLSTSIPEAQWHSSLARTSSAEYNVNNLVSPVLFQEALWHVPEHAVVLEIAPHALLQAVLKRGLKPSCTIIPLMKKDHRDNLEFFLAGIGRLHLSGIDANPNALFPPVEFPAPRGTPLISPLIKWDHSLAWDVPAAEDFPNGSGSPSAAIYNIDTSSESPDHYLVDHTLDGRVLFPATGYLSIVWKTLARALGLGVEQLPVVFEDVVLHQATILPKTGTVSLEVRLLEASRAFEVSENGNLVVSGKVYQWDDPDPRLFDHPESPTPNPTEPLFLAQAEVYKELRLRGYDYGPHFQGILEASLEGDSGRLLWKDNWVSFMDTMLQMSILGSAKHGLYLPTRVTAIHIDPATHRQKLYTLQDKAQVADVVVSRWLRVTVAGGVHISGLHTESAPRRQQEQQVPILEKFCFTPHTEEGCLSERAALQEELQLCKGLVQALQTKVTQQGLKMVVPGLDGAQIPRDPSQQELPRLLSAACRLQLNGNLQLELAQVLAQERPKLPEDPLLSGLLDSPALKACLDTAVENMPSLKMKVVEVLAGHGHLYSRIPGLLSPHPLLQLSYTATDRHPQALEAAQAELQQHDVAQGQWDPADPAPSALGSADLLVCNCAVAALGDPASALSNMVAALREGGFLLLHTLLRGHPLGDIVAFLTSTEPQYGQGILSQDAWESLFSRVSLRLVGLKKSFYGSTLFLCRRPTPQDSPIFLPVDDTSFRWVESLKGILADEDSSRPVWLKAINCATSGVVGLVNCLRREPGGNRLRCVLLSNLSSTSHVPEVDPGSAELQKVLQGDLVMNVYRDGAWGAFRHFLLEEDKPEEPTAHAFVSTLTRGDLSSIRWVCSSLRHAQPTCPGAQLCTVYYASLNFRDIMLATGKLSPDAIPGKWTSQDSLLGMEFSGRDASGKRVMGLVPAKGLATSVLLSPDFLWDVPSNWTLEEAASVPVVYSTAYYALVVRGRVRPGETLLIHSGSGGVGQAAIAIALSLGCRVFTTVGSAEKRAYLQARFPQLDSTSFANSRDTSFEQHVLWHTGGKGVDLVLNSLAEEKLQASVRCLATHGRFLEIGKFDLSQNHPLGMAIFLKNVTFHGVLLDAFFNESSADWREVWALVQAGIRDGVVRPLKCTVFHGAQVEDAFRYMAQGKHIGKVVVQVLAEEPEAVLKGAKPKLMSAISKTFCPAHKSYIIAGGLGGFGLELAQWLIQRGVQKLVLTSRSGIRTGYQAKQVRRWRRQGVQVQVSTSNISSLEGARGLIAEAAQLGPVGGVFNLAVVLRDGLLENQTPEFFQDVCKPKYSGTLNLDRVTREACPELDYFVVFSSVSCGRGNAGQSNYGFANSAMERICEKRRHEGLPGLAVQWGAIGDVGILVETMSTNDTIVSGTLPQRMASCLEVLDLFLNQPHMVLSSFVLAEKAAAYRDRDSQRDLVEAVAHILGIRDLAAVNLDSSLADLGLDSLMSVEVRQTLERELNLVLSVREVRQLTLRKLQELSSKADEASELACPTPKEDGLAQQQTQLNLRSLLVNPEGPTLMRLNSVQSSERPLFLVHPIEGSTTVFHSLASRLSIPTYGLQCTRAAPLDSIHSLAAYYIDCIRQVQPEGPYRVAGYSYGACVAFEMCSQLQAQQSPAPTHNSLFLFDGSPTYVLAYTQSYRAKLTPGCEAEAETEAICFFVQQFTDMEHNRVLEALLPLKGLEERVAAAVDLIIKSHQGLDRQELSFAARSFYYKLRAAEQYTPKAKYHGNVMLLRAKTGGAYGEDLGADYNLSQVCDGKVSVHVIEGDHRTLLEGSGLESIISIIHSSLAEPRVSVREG

SMILES | outcome [1] | outcome [2] | outcome [3] | outcome [4] | AC50 [3] | outcome [5] | AC50 [1] | AC50 [2] | AC50 [4]
Cc1ccc(C(C)C)cc1 | inactive | inactive | inactive | inactive |  |  |  |  | 
CC1(C)NC(=O)N(c2ccc([N+](=O)[O-])c(C(F)(F)F)c2)C1=O | inactive | inactive |  | inactive | 80.8 µM (active) |  |  |  | 
O=C=NCCCCCCN=C=O | inactive | inactive | inactive | inactive |  | inactive |  |  | 
O=c1ccc2ccccc2o1 | inactive | inactive | inactive | inactive |  | inactive |  |  | 
OCCO |  | inactive | inactive | inactive |  | inactive |  |  | 
COc1ccc2cc(S(=O)(=O)N[C@H](CC(=O)N[C@H](Cc3ccc(CN4[C@H](C)CCC[C@@H]4C)cc3)C(=O)N(C)C(C)C)c3ccc4c(c3)OCO4)ccc2c1 |  | inactive | inactive | inactive |  |  | 15.1 µM (active) |  | 
CC[C@H](NC(=O)c1cc(F)ccc1NS(=O)(=O)c1cccc2cccnc12)c1ccccc1 | inactive | inactive | inactive | inactive |  | inactive |  |  | 
O=C(O)c1ccccc1-n1cc(C(=O)O)c(=O)c2cc(Nc3c(F)cc(F)cc3Cl)c(Cl)cc21 | inactive | inactive | inactive | inactive |  |  |  |  | 
Cc1ncc(CO)c(CO)c1O | inactive | inactive | inactive | inactive |  | inactive |  |  | 
CC(C)(C)c1csc(-c2cc3cc(OCc4ccccc4CC(=O)O)ccc3o2)n1 | inactive |  | inactive |  |  | inactive |  | 84 µM (active) | 50 µM (active)
Cc1cc(F)ccc1-c1cc(N2CC[C@@H](O)[C@H]2CO)ncc1N(C)C(=O)C(C)(C)c1cc(C(F)(F)F)cc(C(F)(F)F)c1 |  | inactive |  | inactive | 12.3 µM (active) | inactive | 71.7 µM (active) |  | 
CCCOC(=O)c1cc(O)c(O)c(O)c1 | inactive | inactive | inactive | inactive |  | inactive |  |  | 
CC[C@@H]1C[C@H](N(Cc2cc(C(F)(F)F)cc(C(F)(F)F)c2)C(C)=O)c2cc(C(F)(F)F)ccc2N1C(=O)OC(C)C | inactive | inactive | inactive | inactive |  | inactive |  |  | 
O=c1[nH]sc2ccccc12 | inactive | inactive | inactive | inactive |  |  |  |  | 
CC(O)CC(C)(C)O (configuration not stated) | inactive | inactive | inactive | inactive |  |  |  |  | 
CN(C)C(=O)C1(N2CCCCC2)CCN(CC[C@@]2(c3ccc(Cl)c(Cl)c3)CN(C(=O)c3ccccc3)CCO2)CC1 | inactive |  |  |  | 84.3 µM (active) | inactive |  | 61 µM (active) | 47.2 µM (active)
O=C1O[C@H]([C@@H](O)CO)C(O)=C1O | inactive | inactive | inactive | inactive |  | inactive |  |  | 
CCN(Cc1cccc(S(=O)(=O)O)c1)c1ccc(C(=C2C=CC(=[N+](CC)Cc3cccc(S(=O)(=O)O)c3)C=C2)c2ccccc2S(=O)(=O)[O-])cc1 | inactive | inactive | inactive | inactive |  | inactive |  |  | 
O=C(OCCCCCCOC(=O)c1ccccc1)c1ccccc1 | inactive | inactive | inactive | inactive |  | inactive |  |  | 

SMILES | outcome [1] | outcome [2] | outcome [3] | outcome [4] | AC50 [3] | outcome [5] | AC50 [1] | AC50 [2] | AC50 [4]
CCCCCCCCCC(=O)O | inactive | inactive | inactive | inactive |  | inactive |  |  | 
CCO[Si](CCCNC(N)=O)(OCC)OCC | inactive |  | inactive | inactive |  | inactive |  |  | 
Cc1cccc2ccccc12 | inactive | inactive | inactive | inactive |  | inactive |  |  | 
CCCCCCCCCCCCO | inactive | inactive | inactive | inactive |  | inactive |  |  | 
C[C@]12CC[C@@H]3c4ccc(O)cc4CC[C@H]3[C@@H]1CCC2=O | inactive | inactive | inactive | inactive |  | inactive |  |  | 
CO[C@H]1/C=C/O[C@@]2(C)Oc3c(C)c(O)c4c(O)c(c(/C=N/N5CCN(C)CC5)c(O)c4c3C2=O)NC(=O)/C(C)=C\C=C\[C@H](C)[C@H](O)[C@@H](C)[C@@H](O)[C@@H](C)[C@H](OC(C)=O)[C@@H]1C | inactive | inactive | inactive | inactive |  |  |  |  | 
CCN(Cc1cccnc1)C(=O)c1cccc(Cl)c1[C@]1(C)C(=O)N(Cc2ccc(OC)cc2OC)c2ccc(Cl)cc21 |  |  |  | inactive | 11.6 µM (active) |  | 21.3 µM (active) | 5.5 µM (active) | 
CCCC(=O)OCCC(C)C | inactive | inactive | inactive | inactive |  |  |  |  | 
CCOC(=O)O[C@H](C)OC(=O)c1ccc2c(c1)cc(C(=O)NC1CCN(C(C)C)CC1)n2Cc1cc(-c2ccc(Cl)s2)on1 | inactive | inactive | inactive | inactive |  | inactive |  |  | 
Cc1cn([C@H]2C[C@H](N=[N+]=[N-])[C@@H](CO)O2)c(=O)[nH]c1=O | inactive | inactive | inactive | inactive |  |  |  |  | 
c1ccc2n[nH]nc2c1 | inactive | inactive | inactive | inactive |  | inactive |  |  | 
CCN(CC)C(=O)c1cc(S(=O)(=O)Cc2ccccc2)c(N2CCC(c3ccccc3)CC2)cc1N(CC)CCN(C)C |  |  | inactive | inactive |  | inactive | 30.3 µM (active) | 4.87 µM (active) | 
Oc1ccccc1 | inactive | inactive | inactive | inactive |  | inactive |  |  | 
CC1=CC(=O)/C(=C(/C)O)C(=O)O1 | inactive | inactive | inactive | inactive |  | inactive |  |  | 
CCCCCCCCOc1ccc(C(=O)c2ccccc2)c(O)c1 | inactive | inactive | inactive | inactive |  | inactive |  |  | 
c1ccc2ccccc2c1 | inactive | inactive | inactive | inactive |  | inactive |  |  | 
CCCCCc1ccc(N)cc1 | inactive | inactive | inactive | inactive |  | inactive |  |  | 
CC/C(=C(/CC)c1ccc(O)cc1)c1ccc(O)cc1 |  |  | inactive |  |  |  | 50 µM (active) | 50 µM (active) | 80.3 µM (active)
c1ccc(C[n+]2cccc3ccccc32)cc1 | inactive |  |  | inactive | 50 µM (active) | inactive |  | 50 µM (active) | 
